# Source: PubChem BioAssay AID504466 (National Center for Advancing Translational Sciences (NCATS), 2011)
# The whole screen tested about 330,000 compounds, of which about 4,200 (1.3%) were called active. A call without a number means that no potency is given here. Not shown: some 6% with an inconclusive outcome. The call rests on the fitted dose curve; in most records, active means well fitted activation curve with a large enough effect; inconclusive means small, poorly fitted or top-dose-only effect; inactive means no such curve, though single readings can be large or run the other way. The sample as a whole holds a higher share of actives than the screen did.
# Experiment: qHTS screen for small molecules that induce genotoxicity in human embryonic kidney (HEK293T) cells expressing luciferase-tagged ELG1; further: nearly all actives have a fitted effect of over 60% in size
# Settings: HEK293T ELG1-luciferase reporter, luminescence, 16 h; series mostly up to 46 µM
# Outline: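 Cells (2,000/well) expressing the ELG1-luciferase fusion are dosed by pin tool and kept 16 hr at 37 °C, 5% CO2. Signal comes from ONE-Glo luciferase reagent after 30 min at room temperature.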
# Potency means the concentration at half of the fitted maximal effect.
row,Compound,Potency
1,COc1ccc(Nc2nnc(C)c3ccccc23)cc1,inactive
2,O=C1c2ccccc2C(=O)N1CCOc1ccc(F)cc1,20.6 µM (active)
3,Cc1ccc(N2CCN(/N=C/c3cccs3)CC2)cc1,inactive
4,O=C1CC2(CCCC2)C(=O)N1CN1CCN(S(=O)(=O)c2ccc(F)cc2F)CC1,inactive
5,O=C(NCc1cccnc1)c1cccc(-c2cc3ccccc3oc2=O)c1,inactive
6,COc1ccc(-n2cnc3cc(NCc4ccco4)ccc32)cc1,20.6 µM (active)
7,O=C(COC(=O)COc1cccc(F)c1)NCC1CCCCC1,inactive
8,CC(Sc1ncnc2c1cnn2-c1ccccc1)C(=O)Nc1ccc(N2CCOCC2)cc1 (configuration not stated),inactive
9,Cc1cc2nc(SCCN3CCOCC3)[nH]c2cc1C,18.4 µM (active)
10,CC1CN/C(=C\C(=O)c2ccc(Br)cc2)C(=O)N1 (configuration not stated),1.3 µM (active)
11,COc1ccc(NS(=O)(=O)c2ccc3oc(SCC(N)=O)nc3c2)cc1,inactive
12,CC(C)CC1(C)NC(=O)N(CC(=O)Nc2ccc3c(c2)OCCO3)C1=O (configuration not stated),inactive
13,O=C(NC1CCCCC1)c1ccc(-c2ccc(Cl)cc2)o1,inactive
14,C=CCC[C@@H](Cc1ccc(F)cc1)C(=O)O[C@H](CNC(=O)[C@H](CC=C)CC(=O)N(CCO)Cc1ccccc1)c1ccccc1,inactive
15,COc1cc(OC)cc(C(=O)NNC(=O)Cc2cccs2)c1,inactive
16,O=C(NCc1ccco1)c1nn2cccnc2c1Cl,inactive
17,O=C(COc1ccc([N+](=O)[O-])cc1Cl)Nc1ccc2[nH]c(=O)[nH]c2c1,inactive
18,Cc1nc(NC(=O)c2ccc3c(c2)OCCO3)ccc1Br,inactive
19,COc1cc(/C=N/N2CCN(c3ccccc3)CC2)ccc1OC(C)=O,inactive
20,CCOc1cccc(/C=C/c2ccc3ccccc3n2)c1OC(C)=O,0.366 µM (active)
21,Cc1ccnc(Nc2nc3ccccc3s2)n1,2.06 µM (active)
22,O=C(COC(=O)c1cc[n+]([O-])cc1)Nc1ccc(Cl)c(C(F)(F)F)c1,inactive
23,O=C(NCCCn1ccnc1)c1ccccc1F,inactive
24,O=C(COC(=O)c1cccc(Cl)c1)NC(=O)NCc1ccccc1,inactive
25,CC(C)C(=O)Nc1ccc2oc(=O)ccc2c1,inactive
26,COc1ccc(CNC(=O)CNC(=O)c2sc3ccccc3c2Cl)cc1OC,inactive

row,Compound,Potency
1,CCC(C)N(C(=O)CSc1ncnc2c1cnn2-c1ccccc1)C1CCS(=O)(=O)C1 (configuration not stated),inactive
2,COC(=O)C1=C(C)N(Cc2ccccc2)C(=NCCCOC(C)C)N[C@H]1c1ccccc1,inactive
3,COc1ccc2c(CC(=O)NNC(=O)c3ccccc3F)coc2c1,inactive
4,Cc1ccc(S(=O)(=O)NCC(=O)NNC(=O)c2ccc(Br)cc2)cc1C,inactive
5,Cc1ccc(C2(C)NC(=O)N(CC(=O)N3CC(=O)Nc4ccccc43)C2=O)cc1 (configuration not stated),inactive
6,Cc1ccc(SCC(=O)c2cc(C)c(OC(=S)N(C)C)c(C)c2)cc1,7.31 µM (active)
7,Cc1cc(Cl)c(S(=O)(=O)NCC2CCCO2)cc1OCC(N)=O (configuration not stated),inactive
8,CS(=O)(=O)N1CCc2nc(-c3ccccc3)sc2C1,9.2 µM (active)
9,COc1ccc(-c2sc3ccc(OC)cc3c2C#Cc2ccccn2)cc1,inactive
10,CCC(=O)N1CCCc2ccccc21,inactive
11,O=C1NC[C@@H](c2ccccc2)OC(=O)[C@H](Cc2ccc(F)cc2)CC/C=C/C[C@H]1CC(=O)N(CCO)Cc1ccccc1,inactive
12,O=C(COc1ccccc1Cl)N1CCCCCCC1,inactive
13,O=C(NC(=S)Nc1ccc(Br)cc1F)C1CCCCC1,inactive
14,O=C(Nc1ccncc1)c1cc2ccccc2o1,inactive
15,Cc1noc(C)c1C(=O)Nc1ccccn1,inactive
16,COc1cc(/C=C/C(=O)Nc2ccc(OC)c(S(=O)(=O)N3CCOCC3)c2)ccc1OCC#N,inactive
17,CCCc1cc(C(=O)Nc2ccc(Cl)cn2)cs1,2.31 µM (active)
18,CCN(C(=O)COC(=O)CCC(=O)c1cccs1)C1CCCCC1,inactive
19,Cc1noc(C)c1COc1ccc(C(=O)NCCOc2ccccc2)cc1,inactive
20,CCC1(CC)NC(=O)N(Cc2nc3ccccc3s2)C1=O,inactive
21,Cc1ncc(CC(=O)n2cc(C(=O)c3cc(Cl)ccc3O)cn2)s1,inactive
22,Cn1c(SCC(=O)N2CCCC2)nnc1-c1cccs1,inactive
23,O=C(COC(=O)COc1cc(Cl)c(Cl)cc1Cl)NC1CC1,inactive
24,O=C(COC(=O)c1cccc(Br)c1)Nc1cccc2c1C(=O)c1ccccc1C2=O,13 µM (active)
25,CCCc1cc(=O)oc2c(C)c(OCC(=O)N3CCC(C(=O)O)CC3)ccc12,inactive
26,O=c1c2c(nc3nc[nH]n13)CCC2,inactive

row,Compound,Potency
1,CCN(C[C@H]1N[C@@](CC)(C(=O)OC)[C@H]2C(=O)N(Cc3ccccc3)C(=O)[C@@H]12)S(=O)(=O)c1ccccc1,inactive
2,COc1ccc(N=C(C)c2sc3ccccc3c2O)cc1,2.31 µM (active)
3,Nc1ccc(S(=O)(=O)Nc2nccc(/C=C/c3ccc(Br)s3)n2)cc1,inactive
4,COC(=O)c1oc2ccc(Br)cc2c1NC(C)=O,inactive
5,CCOC(=O)c1[nH]c2ccc(C)cc2c1N=C(C)N(C)C,inactive
6,CC[C@]12c3[nH]c4cc(CCC(=O)N(C)C)ccc4c3CCN1C(=O)[C@@H](CC(=O)NCc1ccco1)C[C@@H]2C(=O)N1CCN(C(=O)c2ccco2)CC1,inactive
7,O=C(Nc1ccccc1N1CCN(c2ccccc2)CC1)c1cccc(F)c1,inactive
8,COC(=O)c1ccc(CNC(=O)c2ccc(S(=O)(=O)N3CCCCCC3)cc2)cc1,inactive
9,COc1ccc(C(=O)Cc2cnn(-c3ccccc3)c2)c(O)c1,18.4 µM (active)
10,Cc1cccc(S(=O)(=O)CC(=O)Nc2nc(-c3ccccc3)cs2)c1,inactive
11,CCOc1cccc(=O)c2c(C)n(CC3CCCO3)c(C)c12 (configuration not stated),inactive
12,COc1cccc(-c2nnc(SCCOc3ccc4c(C)cc(=O)oc4c3)o2)c1,inactive
13,CC(C)c1nc2cc(C(=O)NC(C)c3cnn(C)c3)ccc2o1 (configuration not stated),inactive
14,COc1cc(C2CC(=O)Oc3cc(OC)c(OC)c(OC)c32)cc(OC)c1OC (configuration not stated),inactive
15,O=C(COc1cccnc1[N+](=O)[O-])Nc1ccc(Cl)cc1F,inactive
16,CC(=O)Nc1cccc(Nc2nc(-c3cccs3)nc3ccccc23)c1,inactive
17,CCc1noc(C)c1C(=O)Nc1nc(-c2ccccc2)cs1,inactive
18,Cc1cc(Cl)c(S(=O)(=O)N(C)C)cc1OCC(N)=O,inactive
19,COc1ccc(-c2noc(-c3ccc(C)cc3)n2)cc1,3.66 µM (active)
20,O=C(Nc1cccc(S(=O)(=O)N2CCCC2)c1)c1cncc(Br)c1,inactive
21,O=C1C=CN2CCCC2CC1 (configuration not stated),inactive
22,COc1ccc(-c2noc(-c3cccc(OC)c3OC)n2)cc1OC,3.26 µM (active)
23,CS(=O)(=O)N1CCN(c2cccc(Cl)n2)CC1,inactive
24,C#CCOCCOCCOCCNc1nc(N2CCN(C(=O)C([C@@H](C)O)n3cc([C@@H](N)CCCCN)nn3)CC2)nc(N2CCN(C(=O)[C@H](CCCCN)n3cc(CN)nn3)CC2)n1 (some centres not stated),inactive
25,COc1ccc2sc(-c3ccc(N(C)C)cc3)c(-c3ccc4cc[nH]c4c3)c2c1,inactive
26,c1ccc(CCN2CN=C(Nc3nc4ccccc4o3)NC2)cc1,18.4 µM (active)

row,Compound,Potency
1,Cc1csc(NC(=O)c2ccc(-c3ccc(Cl)cc3Cl)o2)n1,inactive
2,COc1cc(OC)cc(-c2c(C#Cc3ccsc3)c3cc(-c4ccc(OC)cc4F)ccc3n2C)c1,inactive
3,O=C(CSCc1ccc(Cl)cc1)N1CCN(Cc2ccc3c(c2)OCO3)CC1,inactive
4,COc1c(Cl)cc(C(=O)Nc2ccc(Cl)cn2)cc1Cl,inactive
5,O=C(Nc1ccc2oc(-c3ccc4ccccc4c3)nc2c1)c1cccs1,2.91 µM (active)
6,C/C(=N\O)C1(C)N(O)C(C)(C)C(c2ccc(Br)cc2)=[N+]1[O-] (configuration not stated),inactive
7,COc1cc(SC)ccc1C(=O)N(Cc1ccccc1)c1ccccc1,inactive
8,CC[C@@H](C)[C@@H]1CN([C@@H](C)CN2CCC[C@H]2CN2C(N)=NC[C@H]2C(C)C)C(=N)N1CCc1ccc(Cl)c(Cl)c1,inactive
9,CN(C)C(=O)CCc1ccc2c3c([nH]c2c1)[C@]1(C)[C@@H](C(=O)N2CCCCC2)C[C@H](CC(=O)NCCC2=CCCCC2)C(=O)N1CC3,inactive
10,Cc1ccc(C(=O)OCC(=O)N2CCCCCC2)cc1S(=O)(=O)N1CCOCC1,inactive
11,Cc1cc(=O)oc2cc(OCC3CC(c4ccccc4Cl)=NO3)ccc12 (configuration not stated),7.94 µM (active)
12,COc1ccc2nc3n(c(=O)c2c1)-c1cc(C)ccc1C(=O)NC3Cc1ccc(O)cc1 (configuration not stated),inactive
13,COc1cc(/C=C2\Oc3ccc(C#Cc4ccc(O)cc4)cc3C2=O)cc(OC)c1,inactive
14,CC[C@]12c3[nH]c4cc(CCC(=O)N(C)C)ccc4c3CCN1C(=O)[C@@H](CC(=O)NCC13CC4CC(CC(C4)C1)C3)C[C@@H]2C(=O)N1CCN(C(=O)C2CC2)CC1,inactive
15,O=C(CCNC(=O)c1ccccc1Cl)NCc1ccco1,inactive
16,CC(C)C(=O)Nc1ccc2c(c1)oc1ccccc12,4.11 µM (active)
17,Cc1cc(C)nc(Nc2n[nH]c(-c3ccccc3N)n2)n1,2.31 µM (active)
18,CN(CCO)c1ccc(/C=N/Nc2nncc3ccccc23)cc1,0.116 µM (active)
19,CCc1ccc(-c2cc(C(=O)NCc3ccco3)c3ccccc3n2)s1,inactive
20,O=C(NCCCn1ccnc1)c1cc(-c2ccccc2)on1,14.6 µM (active)
21,Cc1ccc(N2C(=O)N3[C@@H]4c5ccccc5OC[C@@H]4[C@@H](c4ccccc4)[C@@]3(C)C2=O)cc1,inactive
22,Cc1ccc(NC(=O)c2ccc(Cl)nc2)cc1S(=O)(=O)N1CCOCC1,inactive
23,O=C(Nc1cc(S(=O)(=O)N2CCCCC2)ccc1Cl)C1COc2ccccc2O1 (configuration not stated),inactive
24,O=C(Nc1cccnc1Cl)c1cc(-c2cccc(Cl)c2)on1,inactive
